Compounds with a hit are over-represented: about 3.8% of the library has one in this group of screens.
ADAM17 inh: inhibits human ADAM17. 370,000 tested, 0.83% active. recombinant ADAM17, EDANS/DABCYL FRET peptide cleavage. inhibition, % at 6.95 µM. AID 720648;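 active = inhibition above the mean of compounds lying between control limits plus 3 SD, set per campaign, cut at about 8.5% in these data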;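 also: 0% = DMSO-only wells as the low control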
rRNA inh HTS: inhibits bacterial ribosomal RNA function over humanized ribosomes | E. coli WT GFP vs humanized-ribosome RFP mutants, fluorescence, 24 h; active compounds read low; DMSO median 0, no signal -100 | GFP signal change (wild-type ribosome), % (test concentration not listed) | 350,000 tested, 1.6% active | AID 720706;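 active = significant combined selectivity score with lowered wild-type GFP, culture density cut under 30%, mutant RFP and density less affected; inactive = any of these conditions unmet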
FGF22 binding: shifts melting point of recombinant human FGF22; recombinant FGF22 thermal shift, SYPRO orange fluorescence; percent of sucrose octasulfate shift, DMSO zero; 340,000 tested, 1.5% active; activity (Tm shift, normalised), % at 9.99 µM; Q9HCT0; AID 651658;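 active = mean Tm shift, scaled 0 neutral to 100 positive control, at about 1.3% or above, every replicate too, limit read from the data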
Target sequence (Q9HCT0 whole entry, looked up): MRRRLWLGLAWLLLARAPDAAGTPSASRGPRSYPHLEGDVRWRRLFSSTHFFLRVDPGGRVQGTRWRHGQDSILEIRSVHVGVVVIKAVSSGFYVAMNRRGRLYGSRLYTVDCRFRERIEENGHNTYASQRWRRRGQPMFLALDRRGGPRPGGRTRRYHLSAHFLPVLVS
ADAM10 inh: ADAM10 inhibition, QFRET primary screen. O14672. recombinant ADAM10, EDANS/DABCYL FRET peptide cleavage, 3 h. inhibition, % at 7 µM. 370,000 tested, 0.62% active. AID 720582;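 active = inhibition above a per-campaign cutoff equal to the mean of compounds falling between control-based bounds plus 3 SD, cut at about 20% in these data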;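 also: 0% = DMSO wells while the 100% control is not disclosed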
proKLK7 act: activators of human kallikrein-7 zymogen; P49862; purified proKLK7, EDANS-DABCYL substrate fluorescence; 100% is mature enzyme control, 0% vehicle; activation, % at 7 µM; 370,000 tested, 0.9% active; AID 652039;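 active = activation above the mean of all tested compounds plus 3 SD, computed per campaign excluding outliers beyond control limits, cut at about 13% in these data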
Target sequence (P49862 whole entry, looked up): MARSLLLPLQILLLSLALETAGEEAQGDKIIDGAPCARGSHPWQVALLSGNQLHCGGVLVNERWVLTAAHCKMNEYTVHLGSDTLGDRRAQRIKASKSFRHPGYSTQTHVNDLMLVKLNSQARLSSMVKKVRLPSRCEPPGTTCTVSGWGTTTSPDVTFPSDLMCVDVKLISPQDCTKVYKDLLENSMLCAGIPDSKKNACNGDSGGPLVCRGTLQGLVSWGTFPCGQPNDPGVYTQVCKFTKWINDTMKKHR
proKLK7 act conf: proKLK7 activation, confirmation; AID 686949; activation, % at 7 µM; shares compounds with proKLK7 act; purified proKLK7, EDANS-DABCYL substrate fluorescence; scaled: vehicle 0, mature enzyme 100; 3,200 tested, 68% active;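 active = activation, as change over the incubation, above the mean of all tested compounds plus 3 SD, cut at about 13% in these data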
EDANS-DABCYL int: counter-screen for kallikrein-7 activators: EDANS-DABCYL optical interference. activation, % at 7 µM. shares compounds with proKLK7 act. EDANS-DABCYL substrate fluorescence interference, no enzyme, 4 h; solvent 0%, active enzyme control 100%. 3,200 tested, 80% active;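 active = activation above the all-compound mean plus 3 SD, ignoring values outside control-based bounds, cut at about 4.8% in these data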;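 also: value is the 4 h activation minus the activation read at time zero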
Numbers without * were called inactive.

COC(=O)c1ccc(Nc2nnc(-c3ccc(C)c(S(=O)(=O)NCC4CCCO4)c3)c3ccccc23)cc1 (stereo unspecified) was read as ADAM17 inh -5, ADAM10 inh -17 and proKLK7 act -1.
For O=C(CSc1cccc[n+]1[O-])Nc1cccc(Oc2ccccc2)c1 the results were ADAM17 inh -10, rRNA inh HTS -36, FGF22 binding 1, ADAM10 inh 0 and proKLK7 act 0.
For Cc1ccc(-c2cc(C(=O)O)c3sc(N4CCCCC4)nc3n2)cc1 the results were ADAM17 inh inactive, ADAM10 inh inactive, proKLK7 act 25*, proKLK7 act conf 19* and EDANS-DABCYL int 23*.
Screening CCOC(=O)N1CCN(C(=O)c2cc3c(=O)n4ccccc4nc3s2)CC1 returned ADAM17 inh -239, rRNA inh HTS -1, FGF22 binding 0, ADAM10 inh inactive, proKLK7 act 17*, proKLK7 act conf 90* and EDANS-DABCYL int 78*.
`C[C@H](CO)N1C[C@H](C)[C@@H](CN(C)CC2CCCCC2)Oc2c(NC(=O)CCCCCC(=O)Nc3ccccc3N)cccc2C1=O` gave rRNA inh HTS -11.
For COCC(=O)Nc1ccc2c(c1)C(=O)N(C)C[C@@H](OC)[C@@H](C)CN(C(C)=O)[C@H](C)CO2 the results were rRNA inh HTS 2 and FGF22 binding 0.
`O=C(C[C@@H]1C=C[C@@H](NC(=O)C2CCOCC2)[C@@H](CO)O1)NCc1ccccc1Cl` gave rRNA inh HTS 2.
Cc1cc(NS(=O)(=O)c2ccc(NC(=O)c3ccc([N+](=O)[O-])s3)cc2)nc(C)n1 was read as ADAM17 inh 2, rRNA inh HTS 2, FGF22 binding 0, ADAM10 inh -6 and proKLK7 act 0.
Screening COc1ccc(C(=O)N[C@H](C(=O)NCc2ccc(C)cc2)C(C)C)cc1 returned ADAM17 inh 2, rRNA inh HTS 8, FGF22 binding 0, ADAM10 inh -8 and proKLK7 act 0.
`C[C@@H]1CN([C@@H](C)CO)C(=O)c2cc(-c3cccnc3)cnc2O[C@H]1CN(C)C(=O)C1CCOCC1` gave rRNA inh HTS 2 and FGF22 binding 0.
`Cc1ccc2nc(-c3ccc(SCC(=O)N4CCc5ccccc54)nc3)[nH]c2c1` gave ADAM17 inh 0, rRNA inh HTS -7, FGF22 binding 0, ADAM10 inh -20 and proKLK7 act -6.
`CCc1cc(=O)oc2cc(C)cc(OCC(=O)N3CCC(C(=O)O)CC3)c12` gave ADAM17 inh -169, rRNA inh HTS 6, FGF22 binding 0, ADAM10 inh inactive, proKLK7 act 16*, proKLK7 act conf 19* and EDANS-DABCYL int 19*.
O=C(Nc1cccc(NC(=O)c2ccc(-c3ccc(Br)cc3)o2)c1)c1ccco1 was read as ADAM17 inh -68, ADAM10 inh -184, proKLK7 act 440*, proKLK7 act conf 446* and EDANS-DABCYL int 213*.
For COc1ccc2cc3cc(C(=O)NCc4ccco4)oc3nc2c1 the results were ADAM17 inh inactive, ADAM10 inh inactive, proKLK7 act 49*, proKLK7 act conf -43 and EDANS-DABCYL int -26.
Screening COc1ccc(-c2ccc(C#N)c(SCC(=O)NC3CC3)n2)cc1OC returned ADAM17 inh -359, rRNA inh HTS 0, FGF22 binding 0, ADAM10 inh inactive, proKLK7 act 17*, proKLK7 act conf 4 and EDANS-DABCYL int 2.
O=C1/C(=C/c2ccco2)Oc2c1ccc(O)c2CN1CCCCC1 was read as ADAM17 inh -27, ADAM10 inh -84, proKLK7 act 14*, proKLK7 act conf 67* and EDANS-DABCYL int 73*.
For CC(C)CC(=O)Nc1ccc(-c2cn3cccnc3n2)cc1 the results were ADAM17 inh inactive, rRNA inh HTS 2, FGF22 binding 0, ADAM10 inh inactive, proKLK7 act 70*, proKLK7 act conf 66* and EDANS-DABCYL int 68*.
